Here are results for five molecules from PubChem BioAssay (EPA / NIEHS).

As usually defined, the AC50 is the midpoint of the concentration-response curve, whichever way the signal moves.

Each structure is given as a SMILES string. The source holds several records for some structures; these can differ, active in one and inactive in another. Calls of active or inactive are those of the source. The calls were made as follows: active = hit-call score of the fitted dose curve at least 0.9, where 1 is the maximum; inactive = score below 0.9.

Assay [1] in a line: ATG_E_Box_CIS: Attagene CIS-FACTORIAL HepG2 Assay for human Enhancer Box (E-box) (AID 2282936). The note with it: HepG2 E-box cis-reporter transcription, actives raise or lower the signal. The essentials: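 Multiplexed CIS reporter system in transiently transfected HepG2 cells measures native transcription factor activity. Reporter RNA after 24 h exposure is profiled by RT-PCR-capillary electrophoresis.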

Assay [2] in a line: ATG_M_61_CIS: Attagene CIS-FACTORIAL HepG2 Assay for M61 Transcription Factor (Internal Marker) (AID 2282937). The settings on record: HepG2 Attagene CIS-FACTORIAL M61 internal marker reporter; actives raise or lower the signal. The procedure, abridged:
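Multiplexed reporter mRNA assay, HepG2 human hepatoma cells, 24 h treatment. Signal: FAM-labelled, HpaI-digested RT-PCR fragments by CE. Fit: bidirectional, baseline DMSO.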

Assay [3] can be described thus: ATG_EGR_CIS: Attagene CIS-FACTORIAL HepG2 Assay for human Early Growth Response 1 (EGR1) (AID 2282938). The note with it: HepG2 Attagene CIS-FACTORIAL EGR reporter mRNA; actives raise or lower the signal. The procedure, abridged: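 Multiplexed cis-reporter system in human hepatoma HepG2 cells, transiently transfected. Cells are dosed for 24 h; reporter transcripts are amplified, fluorescently tagged and sized by capillary electrophoresis, with DMSO as negative control.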

A short description of assay [4]: ATG_M_19_CIS: Attagene CIS-FACTORIAL HepG2 Assay for M19 Transcription Factor (Internal Marker) (AID 2282939). The settings on record: HepG2 Attagene CIS-FACTORIAL M19 internal marker reporter; actives raise or lower the signal. The procedure, abridged:
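HepG2 cells transiently transfected with cis-regulated multiple reporter transcription units were dosed for 24 h; reporter mRNA was quantified by RT-PCR, 6-FAM primer-extension labelling, HpaI digestion and capillary electrophoresis, with bidirectional fitting against DMSO baseline.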

Assay [5] is described as follows: ATG_ERE_CIS: Attagene CIS-FACTORIAL HepG2 Assay for Estrogen Response Element (ERE) (AID 2282940). The settings on record: HepG2 ERE cis-reporter, Attagene RNA transcript; actives raise or lower the signal. The essentials: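 HepG2 cells transiently transfected with cis-promoter-driven multiplexed reporter transcription units report endogenous TF activity. After 24 h compound exposure, reporter mRNA is quantified by RT-PCR with capillary electrophoresis fluorescence; bidirectional fitting versus DMSO baseline.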

A short description of assay [6]: ATG_Ets_CIS: Attagene CIS-FACTORIAL HepG2 Assay for human Erythroblast Transformation Specific (ETS) (AID 2282941). The note with it: HepG2 ETS cis-reporter transcription, actives raise or lower the signal. The essentials:
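After transient cis-reporter transfection, HepG2 cells receive test chemical for 24 h. Reporter mRNA levels, measured by RT-PCR and capillary electrophoresis fluorescence, are analysed bidirectionally relative to the DMSO baseline.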

The target of assay [7] is Hepatocyte nuclear factor 3-beta (Homo sapiens) (UniProt Q9Y261). Description: ATG_FoxA2_CIS: Attagene CIS-FACTORIAL HepG2 Assay for human Forkhead box A2 (FOXA2) (AID 2282942). The note with it: HepG2 cis-reporter transcription factor activity, 24 h; actives raise or lower the signal. The procedure, abridged: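 Multiplexed cis-element reporter assay in transiently transfected HepG2. Twenty-four hours post-dosing, RNA was reverse-transcribed, amplified, FAM-labelled, HpaI-digested and separated by CE. Activity gain or loss relative to DMSO.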
Hepatocyte nuclear factor 3-beta (Homo sapiens), sequence (Q9Y261 whole entry, looked up): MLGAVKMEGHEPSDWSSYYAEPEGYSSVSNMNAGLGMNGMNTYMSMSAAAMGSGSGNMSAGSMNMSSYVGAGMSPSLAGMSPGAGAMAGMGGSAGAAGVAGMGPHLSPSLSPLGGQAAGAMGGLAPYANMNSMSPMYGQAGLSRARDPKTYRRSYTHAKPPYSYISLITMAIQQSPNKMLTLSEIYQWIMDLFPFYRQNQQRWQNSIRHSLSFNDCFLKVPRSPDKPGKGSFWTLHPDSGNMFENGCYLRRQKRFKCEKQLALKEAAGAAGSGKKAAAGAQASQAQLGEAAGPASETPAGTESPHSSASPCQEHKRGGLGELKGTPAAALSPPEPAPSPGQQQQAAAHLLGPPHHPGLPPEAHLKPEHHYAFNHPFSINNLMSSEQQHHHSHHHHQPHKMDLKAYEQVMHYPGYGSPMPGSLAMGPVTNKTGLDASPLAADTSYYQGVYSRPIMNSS

A short description of assay [8]: ATG_FoxO_CIS: Attagene CIS-FACTORIAL HepG2 Assay for human Forkhead box O (FoxO) (AID 2282943). The settings on record: HepG2 Attagene cis-reporter, FoxO element, mRNA; actives raise or lower the signal. The procedure, abridged: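 Values reflect reporter mRNA induction or loss in HepG2 cells 24 h post-dosing, fitted bidirectionally with DMSO as negative control and baseline. Detection used RT-PCR and fluorescence capillary electrophoresis.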

The nature of assay [9]: ATG_GATA_CIS: Attagene CIS-FACTORIAL HepG2 Assay for human GATA Binding Protein (AID 2282944). The note with it: HepG2 GATA cis-element reporter, Attagene multiplex mRNA; actives raise or lower the signal. The procedure, abridged:
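HepG2 cells transiently transfected with multiplexed cis-element reporter units reflecting endogenous transcription factor activity; reporter mRNA measured after 24 h dosing by RT-PCR, 6-FAM labeling, HpaI digestion and capillary electrophoresis. Bidirectional fitting versus DMSO baseline.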

A short description of assay [10]: ATG_GLI_CIS: Attagene CIS-FACTORIAL HepG2 Assay for human Zinc Finger Protein GLI1 (AID 2282945). The note with it: HepG2, Attagene cis-factorial reporter mRNA, GLI element; actives raise or lower the signal. The essentials: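 HepG2 cells transiently transfected with cis-promoter multiplexed reporter units report endogenous transcription factor activity. After 24 h chemical exposure, reporter mRNA was quantified by RT-PCR, 6-FAM labelling, HpaI digestion and capillary electrophoresis, with bidirectional fitting against DMSO.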

Assay [11] in a line: ATG_GRE_CIS: Attagene CIS-FACTORIAL HepG2 Assay for human Glucocorticoid Response Elements (GRE) (AID 2282947). The note with it: HepG2 GRE cis-reporter, Attagene multiplex mRNA; actives raise or lower the signal. The essentials: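 Following 24 h chemical exposure of transiently transfected HepG2 cells, total RNA was reverse-transcribed and reporter cDNA amplified, fluorescently labelled and sized by capillary electrophoresis. Signal gain or loss was fitted relative to DMSO vehicle.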

Assay [12] in a line: ATG_ISRE_CIS: Attagene CIS-FACTORIAL HepG2 Assay for human Interferon Regulatory Factor 1 (IRF1) binding to an Interferon-Stimulated Response Element (ISRE) (AID 2282948). The note with it: HepG2 ISRE cis-reporter (Attagene), mRNA transcription readout; actives raise or lower the signal. The procedure, abridged: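 Quantitation relies on labelled RT-PCR fragments separated by capillary electrophoresis. Human HepG2 cells bearing cis-promoter reporter constructs were treated 24 h; DMSO served as baseline for bidirectional fitting.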

Assay [13] can be described thus: ATG_M_32_CIS: Attagene CIS-FACTORIAL HepG2 Assay for M32 Transcription Factor (Internal Marker) (AID 2282949).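 Also: background control marker of the multiplexed CIS panel rather than a real target.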 The note with it: HepG2 Attagene cis-factorial M32 reporter, mRNA; actives raise or lower the signal. The essentials:
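HepG2 cells transiently transfected with multiplexed cis-regulated reporter units, dosed 24 h. Reporter mRNA quantified by RT-PCR, 6-FAM labelling, HpaI digestion and capillary electrophoresis; bidirectional fit vs DMSO.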

A short description of assay [14]: ATG_M_06_CIS: Attagene CIS-FACTORIAL HepG2 Assay for M06 Transcription Factor (Internal Marker) (AID 2282950). The note with it: HepG2 Attagene CIS-FACTORIAL M06 internal marker reporter; actives raise or lower the signal. The essentials:
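HepG2 cells transiently transfected with cis-regulated multiple reporter transcription units were exposed to chemical for 24 h; reporter mRNA was quantified by RT-PCR, 6-FAM primer labelling, HpaI digestion and capillary electrophoresis, fitted bidirectionally against DMSO.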

Assay [15] concerns the target Hypoxia-inducible factor 1-alpha (Homo sapiens) (UniProt Q16665). Description: ATG_HIF1a_CIS: Attagene CIS-FACTORIAL HepG2 Assay for human Hypoxia Inducible Factor 1 (HIF1A) (AID 2282951). The settings on record: HepG2 Attagene cis-factorial HIF1a reporter transcription; actives raise or lower the signal. The essentials:
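Cis-element reporter constructs were transiently transfected into HepG2 cells, which were treated for 24 h; reporter RNA was reverse-transcribed, amplified, labelled and resolved by capillary electrophoresis.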

Assay [16] has as its target Hepatocyte nuclear factor 6 (Homo sapiens) (UniProt Q9UBC0). Description: ATG_HNF6_CIS: Attagene CIS-FACTORIAL HepG2 Assay for human Hepatocyte Nuclear Factor 6 (HNF6) (AID 2282952). The settings on record: HepG2 Attagene cis-factorial HNF6 reporter transcription; actives raise or lower the signal. The essentials: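 HepG2 cells transiently transfected with cis-element-driven multiplexed reporter units measuring endogenous transcription factor activity. After 24 h exposure, reporter mRNA quantified by RT-PCR, FAM-labelled fragments and capillary electrophoresis; bidirectional fitting versus DMSO.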

For assay [17], the target named is Heat shock factor protein 1 (Homo sapiens) (UniProt Q00613). The experiment in a line: ATG_HSE_CIS: Attagene CIS-FACTORIAL HepG2 Assay for human Heat Shock Transcription Factor 1 (HSE) (AID 2282953). The settings on record: HepG2 HSE cis-reporter, Attagene RNA transcription; actives raise or lower the signal. The essentials:
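HepG2 cells transiently transfected with multiple reporter transcription units under cis-regulatory promoter control, measuring endogenous transcription factor activity. After 24 h chemical exposure, reporter mRNA quantified by RT-PCR, fluorescent labelling, HpaI digestion and capillary electrophoresis; bidirectional fit versus DMSO.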

Assay [18] is described as follows: ATG_MRE_CIS: Attagene CIS-FACTORIAL HepG2 Assay for human Metal Responsive Element (MRE) (AID 2282954). The settings on record: HepG2 MRE cis-reporter transcription, Attagene multiplex; actives raise or lower the signal. The procedure, abridged:
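Step one: transfect HepG2 with cis-regulated reporter units. Step two: dose 24 h. Step three: isolate RNA, RT-PCR, 6-FAM label, HpaI digest, capillary electrophoresis. Fit bidirectionally to DMSO.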

Assay [19] in a line: ATG_PBREM_CIS: Attagene CIS-FACTORIAL HepG2 Assay for human Phenobarbital-responsive Enhancer Module (PBREM) (AID 2282955). The settings on record: HepG2 PBREM cis-reporter, Attagene multiplexed transcription; actives raise or lower the signal. The essentials:
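Multiplexed cis-reporter readout in human hepatoma HepG2 cells; PBREM-regulated transcript quantified after 24 h exposure by fluorescent RT-PCR fragment analysis. Signal changes up or down fitted relative to DMSO.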

The target of assay [20] is Paired box protein Pax-6 (Homo sapiens) (UniProt P26367). The experiment in a line: ATG_Pax6_CIS: Attagene CIS-FACTORIAL HepG2 Assay for human Paired Box 6 (PAX6) (AID 2282956). The settings on record: HepG2 CIS-FACTORIAL PAX6 reporter transcription, RNA readout; actives raise or lower the signal. The procedure, abridged: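 After twenty-four hours of chemical exposure, transfected HepG2 cells are harvested for RNA. Cis-promoter reporter transcripts are amplified, fluorescently labelled and sized by capillary electrophoresis, with gain and loss of signal scored against DMSO.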
Paired box protein Pax-6 (Homo sapiens), sequence (P26367 whole entry, looked up): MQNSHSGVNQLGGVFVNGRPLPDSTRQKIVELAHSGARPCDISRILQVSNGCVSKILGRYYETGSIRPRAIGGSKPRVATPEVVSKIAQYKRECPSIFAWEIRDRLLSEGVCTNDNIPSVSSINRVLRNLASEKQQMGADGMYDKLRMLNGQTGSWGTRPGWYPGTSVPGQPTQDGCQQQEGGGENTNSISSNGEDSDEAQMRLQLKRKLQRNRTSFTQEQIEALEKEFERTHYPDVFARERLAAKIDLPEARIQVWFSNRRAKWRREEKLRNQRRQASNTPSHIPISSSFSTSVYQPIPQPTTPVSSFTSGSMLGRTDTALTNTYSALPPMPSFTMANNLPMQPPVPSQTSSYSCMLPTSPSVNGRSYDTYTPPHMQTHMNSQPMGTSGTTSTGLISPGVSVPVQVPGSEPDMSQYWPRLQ

Hypoxia-inducible factor 1-alpha (Homo sapiens), sequence (Q16665 whole entry, looked up): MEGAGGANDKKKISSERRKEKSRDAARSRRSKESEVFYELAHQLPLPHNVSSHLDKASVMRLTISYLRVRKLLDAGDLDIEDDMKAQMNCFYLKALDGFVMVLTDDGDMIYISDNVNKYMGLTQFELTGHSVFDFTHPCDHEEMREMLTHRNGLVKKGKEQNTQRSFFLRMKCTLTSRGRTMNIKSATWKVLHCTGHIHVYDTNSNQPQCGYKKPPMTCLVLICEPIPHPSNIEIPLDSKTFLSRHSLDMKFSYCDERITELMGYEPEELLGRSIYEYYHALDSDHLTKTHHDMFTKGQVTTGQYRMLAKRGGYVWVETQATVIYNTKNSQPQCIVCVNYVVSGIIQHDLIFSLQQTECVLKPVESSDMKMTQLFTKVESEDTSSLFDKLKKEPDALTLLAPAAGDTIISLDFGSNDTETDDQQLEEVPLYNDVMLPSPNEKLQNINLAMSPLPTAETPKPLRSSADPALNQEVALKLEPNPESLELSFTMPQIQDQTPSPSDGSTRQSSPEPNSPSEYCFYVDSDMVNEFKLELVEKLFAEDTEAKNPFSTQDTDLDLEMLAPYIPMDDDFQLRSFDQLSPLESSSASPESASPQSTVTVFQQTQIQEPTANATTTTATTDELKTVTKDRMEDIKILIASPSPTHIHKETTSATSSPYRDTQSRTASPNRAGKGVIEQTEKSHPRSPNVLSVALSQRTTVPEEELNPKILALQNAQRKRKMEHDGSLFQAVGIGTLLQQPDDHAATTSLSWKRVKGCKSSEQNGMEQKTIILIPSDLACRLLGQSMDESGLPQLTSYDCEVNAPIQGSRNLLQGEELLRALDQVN
Heat shock factor protein 1 (Homo sapiens), sequence (Q00613 whole entry, looked up): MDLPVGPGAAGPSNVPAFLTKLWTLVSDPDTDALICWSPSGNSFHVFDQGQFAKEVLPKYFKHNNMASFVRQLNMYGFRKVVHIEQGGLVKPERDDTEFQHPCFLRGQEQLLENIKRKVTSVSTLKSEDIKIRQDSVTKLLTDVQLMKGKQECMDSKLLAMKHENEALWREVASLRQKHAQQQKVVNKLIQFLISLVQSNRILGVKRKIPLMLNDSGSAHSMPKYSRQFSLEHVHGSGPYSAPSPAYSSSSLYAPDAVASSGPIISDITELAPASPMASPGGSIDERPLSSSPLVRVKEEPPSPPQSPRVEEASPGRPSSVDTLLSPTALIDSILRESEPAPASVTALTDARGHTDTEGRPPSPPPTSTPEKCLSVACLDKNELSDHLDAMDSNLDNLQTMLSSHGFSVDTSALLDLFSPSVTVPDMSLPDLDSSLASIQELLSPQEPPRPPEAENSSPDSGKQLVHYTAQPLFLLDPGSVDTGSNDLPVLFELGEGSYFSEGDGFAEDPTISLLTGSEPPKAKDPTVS
Hepatocyte nuclear factor 6 (Homo sapiens), sequence (Q9UBC0 whole entry, looked up, the tested form may be a part): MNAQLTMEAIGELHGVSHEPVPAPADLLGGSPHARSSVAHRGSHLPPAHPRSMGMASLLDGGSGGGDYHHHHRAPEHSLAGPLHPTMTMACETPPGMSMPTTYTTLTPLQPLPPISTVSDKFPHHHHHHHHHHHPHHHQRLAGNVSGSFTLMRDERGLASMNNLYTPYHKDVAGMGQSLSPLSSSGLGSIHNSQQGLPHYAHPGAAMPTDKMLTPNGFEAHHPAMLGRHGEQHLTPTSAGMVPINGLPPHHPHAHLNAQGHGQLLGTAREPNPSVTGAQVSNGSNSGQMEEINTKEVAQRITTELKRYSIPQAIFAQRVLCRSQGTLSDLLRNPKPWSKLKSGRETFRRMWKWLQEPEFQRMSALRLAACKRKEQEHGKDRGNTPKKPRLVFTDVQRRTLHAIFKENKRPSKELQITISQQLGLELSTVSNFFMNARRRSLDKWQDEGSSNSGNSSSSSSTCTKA

In the case of `O=C(N[C@H]1CN2CCC1CC2)c1cc2ccoc2cn1`, the result in assay [1], in assay [2], in assay [3], in assay [4], in assay [5] and in assay [6] was inactive. Also, the outcome in assay [7], in assay [8], in [9], in [10], in assay [11] and in assay [13] was inactive. Besides, the molecule was classed as inactive in assay [14], in assay [15], in assay [16], in assay [17], in [18] and in assay [19]. Further, in assay [20], the result was inactive. For the same molecule, the AC50 in [12] was 82.4 µM (active).
In the case of `CCSC(=O)N(CC)C1CCCCC1`, the result in [1], in assay [2], in assay [3], in assay [4], in assay [5] and in [6] was inactive. The call in assay [7], in assay [8], in assay [9], in assay [10], in assay [11] and in assay [12] was inactive. Further, the outcome in assay [13], in assay [14], in [15], in [16], in assay [17] and in assay [18] was inactive. Besides, the call in [20] was inactive.
With `COS(=O)(=O)OC`, the outcome in [1], in assay [2], in assay [3], in assay [4], in assay [5] and in [6] was inactive. Also, the molecule was classed as inactive in [7], in assay [8], in assay [9], in assay [10], in assay [11] and in assay [12]. For the same molecule, the molecule was classed as inactive in [13], in assay [14], in [16], in [17], in [18] and in [20]. For the same molecule, the AC50 in assay [15] was 26.9 µM (active).
Consider `CCCCCCCCCc1ccc(O)cc1`, for which the AC50 in [1] is 63.2 µM (active); in assay [9] it was 49.7 µM (active); in assay [10] it was 184 µM (active); in assay [13] it was 166 µM (active); in [16] it was 145 µM (active); in assay [18], 17.5 µM (active). Besides, the outcome in assay [1], in [2], in assay [3], in assay [4], in assay [6] and in [7] was inactive. In addition, the molecule was classed as inactive in assay [8], in assay [9], in assay [10], in assay [12], in assay [13] and in assay [14]. Besides, the call in [16], in assay [17], in assay [18], in assay [19] and in assay [20] was inactive.
`ClC1=C(Cl)[C@]2(Cl)[C@@H]3[C@@H](Cl)[C@H]4O[C@H]4[C@@H]3C1(Cl)C2(Cl)Cl`: the AC50 is 53 µM (active) in assay [1]; 54.9 µM (active) in assay [3]; 179 µM (active) in assay [4]; 162 µM (active) in assay [9]; 57.6 µM (active) in assay [12]; 85.5 µM (active) in assay [17]. Further, the concentration at half-maximal activity (AC50) in assay [18] was 100 µM (active). For the same molecule, the result in [2], in [5], in assay [6], in assay [7], in assay [8] and in assay [10] was inactive. Further, the call in assay [11], in [13], in assay [14], in assay [15], in assay [16] and in assay [19] was inactive. Further, in assay [20], the molecule was classed as inactive.
